# Shown is part of a subset that was picked to be rich in the strongest signals.
# How the values were obtained:
# Assay in all cases: glycan array binding signal (z-score within array); higher = stronger binding
# Details in all cases: glycan notation: IUPAC condensed, linker removed; mutation: Y54A
# [1] = target: Fuc(a1-2)Gal(b1-4)GlcNAc(b1-2)Man
# Procedure, shortened: (§1)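 Glycan array binding is given as a within-array Z-score, which can be read as non-binding when negative. The arrays, 3228 of them, came from the Consortium for Functional Glycomics database and were retained only where the protein sequence was available. Z-scores were averaged across arrays of the same protein sequence at different concentrations or buffers and across linkers.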
# [2] = target: Fuc(a1-2)Gal(b1-4)GlcNAc(b1-3)Gal(b1-4)GlcNAc(b1-2)Man(a1-3)[Fuc(a1-2)Gal(b1-4)GlcNAc(b1-3)Gal(b1-4)GlcNAc(b1-2)Man(a1-6)]Man(b1-4)GlcNAc(b1-4)GlcNAc
# Procedure, shortened: as §1
# [3] = target: Fuc(a1-2)Gal6S(b1-3)GlcNAc
# Procedure, shortened: as §1
# [4] = target: Fuc(a1-2)[Gal(a1-3)]Gal(b1-3)GlcNAc(b1-6)GalNAc
# Procedure, shortened: as §1
# [5] = target: Fuc(a1-2)[GalNAc(a1-3)]Gal(b1-3)GalNAc(b1-3)Gal(a1-4)Gal(b1-4)Glc
# Procedure, shortened: as §1
# Fuc(b1-3)GlcNAc = target: Fuc(b1-3)GlcNAc
# Procedure, shortened: as §1
# [6] = target: Gal(a1-3)Gal(b1-4)GlcNAc(b1-2)Man(a1-3)[Gal(a1-3)Gal(b1-4)GlcNAc(b1-2)Man(a1-6)]Man(b1-4)GlcNAc(b1-4)GlcNAc
# Procedure, shortened: as §1
# [7] = target: Gal(a1-3)Gal(b1-4)GlcNAc(b1-6)GalNAc
# Procedure, shortened: as §1
# Gal(b1-3)Gal = target: Gal(b1-3)Gal
# Procedure, shortened: as §1
# [8] = target: Gal(b1-3)GlcNAc(b1-3)Gal(b1-3)GlcNAc
# Procedure, shortened: as §1
# [9] = target: Gal(b1-3)GlcNAc(b1-3)Gal(b1-4)Glc
# Procedure, shortened: as §1
# [10] = target: Gal(b1-3)[Fuc(a1-4)]GlcNAc(b1-2)Man
# Procedure, shortened: as §1
# [11] = target: Gal(b1-3)[Fuc(a1-4)]GlcNAc(b1-2)Man(a1-3)[Gal(b1-3)[Fuc(a1-4)]GlcNAc(b1-2)Man(a1-6)]Man(b1-4)GlcNAc(b1-4)[Fuc(a1-6)]GlcNAc
# Procedure, shortened: as §1
# [12] = target: Gal(b1-4)GlcNAc(b1-2)[Gal(b1-4)GlcNAc(b1-4)]Man(a1-3)[Gal(b1-4)GlcNAc(b1-2)[Gal(b1-4)GlcNAc(b1-6)]Man(a1-6)]Man(b1-4)GlcNAc(b1-4)GlcNAc
# Procedure, shortened: as §1
# [13] = target: Gal(b1-4)GlcNAc(b1-3)Gal(b1-4)GlcNAc(b1-3)Gal(b1-4)GlcNAc(b1-3)Gal(b1-4)GlcNAc(b1-2)Man(a1-3)[Gal(b1-4)GlcNAc(b1-3)Gal(b1-4)GlcNAc(b1-3)Gal(b1-4)GlcNAc(b1-3)Gal(b1-4)GlcNAc(b1-2)Man(a1-6)]Man(b1-4)GlcNAc(b1-4)GlcNAc
# Procedure, shortened: as §1
# [14] = target: Gal(b1-4)GlcNAc(b1-3)Gal(b1-4)GlcNAc(b1-3)Gal(b1-4)GlcNAc(b1-3)Gal(b1-4)GlcNAc(b1-3)Gal(b1-4)GlcNAc(b1-2)Man(a1-3)[Gal(b1-4)GlcNAc(b1-3)Gal(b1-4)GlcNAc(b1-3)Gal(b1-4)GlcNAc(b1-3)Gal(b1-4)GlcNAc(b1-3)Gal(b1-4)GlcNAc(b1-2)Man(a1-6)]Man(b1-4)GlcNAc(b1-4)[Fuc(a1-6)]GlcNAc
# Procedure, shortened: as §1
# [15] = target: Gal(b1-4)GlcNAc(b1-3)Gal(b1-4)GlcNAc(b1-3)Gal(b1-4)GlcNAc(b1-3)Gal(b1-4)GlcNAc(b1-3)Gal(b1-4)GlcNAc(b1-2)[Gal(b1-4)GlcNAc(b1-3)Gal(b1-4)GlcNAc(b1-3)Gal(b1-4)GlcNAc(b1-3)Gal(b1-4)GlcNAc(b1-3)Gal(b1-4)GlcNAc(b1-6)]Man(a1-6)[Gal(b1-4)GlcNAc(b1-3)Gal(b1-4)GlcNAc(b1-3)Gal(b1-4)GlcNAc(b1-3)Gal(b1-4)GlcNAc(b1-3)Gal(b1-4)GlcNAc(b1-2)Man(a1-3)]Man(b1-4)GlcNAc(b1-4)[Fuc(a1-6)]GlcNAc
# Procedure, shortened: as §1
# [16] = target: Gal(b1-4)GlcNAc(b1-3)Gal(b1-4)GlcNAc(b1-3)[Gal(b1-4)GlcNAc(b1-3)Gal(b1-4)GlcNAc(b1-6)]GalNAc
# Procedure, shortened: as §1
# Gal(b1-6)Gal = target: Gal(b1-6)Gal
# Procedure, shortened: as §1
# [17] = target: Gal3S(b1-4)[Fuc(a1-3)]GlcNAc6S
# Procedure, shortened: as §1
# Gal3S6S(b1-4)GlcNAc6S = target: Gal3S6S(b1-4)GlcNAc6S
# Procedure, shortened: as §1
# Gal4S6S(b1-4)GlcNAc = target: Gal4S6S(b1-4)GlcNAc
# Procedure, shortened: as §1
# Gal6S(b1-4)GlcNAc = target: Gal6S(b1-4)GlcNAc
# Procedure, shortened: as §1
# [18] = target: GalNAc(b1-3)Gal(a1-4)Gal(b1-4)GlcNAc(b1-3)Gal(b1-4)Glc
# Procedure, shortened: as §1
# GalNAc(b1-3)GalNAc = target: GalNAc(b1-3)GalNAc
# Procedure, shortened: as §1
# [19] = target: GalNAc3S(b1-4)[Fuc(a1-3)]GlcNAc
# Procedure, shortened: as §1
# [20] = target: GlcA3S(b1-3)Gal(b1-4)GlcNAc(b1-3)Gal(b1-4)Glc
# Procedure, shortened: as §1
# [21] = target: GlcNAc(b1-2)Gal(b1-3)GalNAc
# Procedure, shortened: as §1
# [22] = target: Man(a1-3)[Man(a1-6)]Man(a1-6)[Man(a1-2)Man(a1-3)]Man(b1-4)GlcNAc(b1-4)GlcNAc
# Procedure, shortened: as §1
# [23] = target: Neu5Ac(a2-3)Gal(b1-3)GalNAc6S
# Procedure, shortened: as §1
# [24] = target: Neu5Ac(a2-3)Gal(b1-3)GlcNAc(b1-2)Man(a1-3)[Neu5Ac(a2-3)Gal(b1-3)GlcNAc(b1-2)Man(a1-6)]Man(b1-4)GlcNAc(b1-4)GlcNAc
# Procedure, shortened: as §1
# [25] = target: Neu5Ac(a2-3)Gal(b1-3)GlcNAc(b1-2)[Neu5Ac(a2-3)Gal(b1-3)GlcNAc(b1-4)]Man(a1-6)[Neu5Ac(a2-3)Gal(b1-3)GlcNAc(b1-2)Man(a1-3)]Man(b1-4)GlcNAc(b1-4)GlcNAc
# Procedure, shortened: as §1
# [26] = target: Neu5Ac(a2-3)Gal(b1-3)GlcNAc6S
# Procedure, shortened: as §1
# [27] = target: Neu5Ac(a2-3)Gal(b1-3)[Neu5Ac(a2-6)]GalNAc
# Procedure, shortened: as §1
# [28] = target: Neu5Ac(a2-3)Gal(b1-4)GlcNAc(b1-2)Man(a1-3)[Neu5Ac(a2-3)Gal(b1-4)GlcNAc(b1-2)Man(a1-6)]Man(b1-4)GlcNAc(b1-4)GlcNAc
# Procedure, shortened: as §1
# [29] = target: Neu5Ac(a2-3)Gal(b1-4)GlcNAc(b1-3)GalNAc
# Procedure, shortened: as §1
# [30] = target: Neu5Ac(a2-3)Gal(b1-4)[Fuc(a1-3)]GlcNAc(b1-3)GalNAc
# Procedure, shortened: as §1
# [31] = target: Neu5Ac(a2-3)Gal6S(b1-4)GlcNAc
# Procedure, shortened: as §1
# Neu5Ac(a2-6)Gal(b1-4)Glc = target: Neu5Ac(a2-6)Gal(b1-4)Glc
# Procedure, shortened: as §1
# [32] = target: Neu5Ac(a2-6)Gal(b1-4)GlcNAc(b1-2)Man(a1-3)[GlcNAc(b1-4)][Neu5Ac(a2-6)Gal(b1-4)GlcNAc(b1-2)Man(a1-6)]Man(b1-4)GlcNAc(b1-4)GlcNAc
# Procedure, shortened: as §1
# [33] = target: Neu5Ac(a2-6)Gal(b1-4)GlcNAc(b1-2)[Neu5Ac(a2-6)Gal(b1-4)GlcNAc(b1-4)]Man(a1-3)[GlcNAc(b1-4)][Neu5Ac(a2-6)Gal(b1-4)GlcNAc(b1-2)[Neu5Ac(a2-6)Gal(b1-4)GlcNAc(b1-6)]Man(a1-6)]Man(b1-4)GlcNAc(b1-4)GlcNAc
# Procedure, shortened: as §1
# [34] = target: Neu5Ac(a2-6)Gal(b1-4)GlcNAc(b1-3)Gal(b1-4)GlcNAc(b1-3)Gal(b1-4)GlcNAc
# Procedure, shortened: as §1
# [35] = target: Neu5Ac(a2-6)Gal(b1-4)GlcNAc(b1-3)Gal(b1-4)[Fuc(a1-3)]GlcNAc(b1-3)Gal(b1-4)[Fuc(a1-3)]GlcNAc
# Procedure, shortened: as §1
# [36] = target: Neu5Ac(a2-6)Gal(b1-4)GlcNAc(b1-6)[Gal(b1-3)]GalNAc
# Procedure, shortened: as §1
# [37] = target: Neu5Ac(a2-6)Gal(b1-4)GlcNAc6S
# Procedure, shortened: as §1
# [38] = target: Neu5Ac(a2-8)Neu5Ac(a2-8)Neu5Ac(a2-3)Gal(b1-4)Glc
# Procedure, shortened: as §1
# [39] = target: Neu5Ac(a2-8)Neu5Gc(a2-3)Gal(b1-4)GlcNAc
# Procedure, shortened: as §1
# Neu5Ac(b2-6)GalNAc = target: Neu5Ac(b2-6)GalNAc
# Procedure, shortened: as §1
# [40] = target: Neu5Gc(a2-3)Gal(b1-4)GlcNAc(b1-3)Gal(b1-4)GlcNAc(b1-2)Man(a1-3)[Neu5Gc(a2-3)Gal(b1-4)GlcNAc(b1-3)Gal(b1-4)GlcNAc(b1-2)Man(a1-6)]Man(b1-4)GlcNAc(b1-4)GlcNAc
# Procedure, shortened: as §1
# [41] = target: Neu5Gc(b2-6)Gal(b1-4)GlcNAc
# Procedure, shortened: as §1
binder,measurement,setting,value
"CBP21 (Serratia marcescens), O83009 (protein) MNKTSRTLLSLGLLSAAMFGVSQQANAHGYVESPASRAYQCKLQLNTQCGSVQAEPQSVEGLKGFPQAGPADGHIASADKSTFFELDQQTPTRWNKLNLKTGPNSFTWKLTARHSTTSWRYFITKPNWDASQPLTRASFDLTPFCQFNDGGAIPAAQVTHQCNIPADRSGSHVILAVWDIADTANAFYQAIDVNLSK",glycan array binding signal (z-score),[1],-0.872
same,glycan array binding signal (z-score),[2],2.34
same,glycan array binding signal (z-score),[3],4.33
same,glycan array binding signal (z-score),[4],-0.403
same,glycan array binding signal (z-score),[5],-0.164
same,glycan array binding signal (z-score),Fuc(b1-3)GlcNAc,-0.276
same,glycan array binding signal (z-score),[6],-0.395
same,glycan array binding signal (z-score),[7],1.24
same,glycan array binding signal (z-score),Gal(b1-3)Gal,-0.635
same,glycan array binding signal (z-score),[8],0.339
same,glycan array binding signal (z-score),[9],1.22
same,glycan array binding signal (z-score),[10],0.608
same,glycan array binding signal (z-score),[11],0.588
same,glycan array binding signal (z-score),[12],0.113
same,glycan array binding signal (z-score),[13],0.181
same,glycan array binding signal (z-score),[14],5.09
same,glycan array binding signal (z-score),[15],1.3
same,glycan array binding signal (z-score),[16],-0.31
same,glycan array binding signal (z-score),Gal(b1-6)Gal,-0.809
same,glycan array binding signal (z-score),[17],-0.109
same,glycan array binding signal (z-score),Gal3S6S(b1-4)GlcNAc6S,4.88
same,glycan array binding signal (z-score),Gal4S6S(b1-4)GlcNAc,0.517
same,glycan array binding signal (z-score),Gal6S(b1-4)GlcNAc,4.2
same,glycan array binding signal (z-score),[18],-0.857
same,glycan array binding signal (z-score),GalNAc(b1-3)GalNAc,-0.995
same,glycan array binding signal (z-score),[19],0.039
same,glycan array binding signal (z-score),[20],-0.278
same,glycan array binding signal (z-score),[21],-0.7
same,glycan array binding signal (z-score),[22],0.228
same,glycan array binding signal (z-score),[23],5.86
same,glycan array binding signal (z-score),[24],-0.307
same,glycan array binding signal (z-score),[25],5.4
same,glycan array binding signal (z-score),[26],-0.121
same,glycan array binding signal (z-score),[27],3.97
same,glycan array binding signal (z-score),[28],-0.458
same,glycan array binding signal (z-score),[29],3.83
same,glycan array binding signal (z-score),[30],0.503
same,glycan array binding signal (z-score),[31],4.07
same,glycan array binding signal (z-score),Neu5Ac(a2-6)Gal(b1-4)Glc,-0.381
same,glycan array binding signal (z-score),[32],-0.098
same,glycan array binding signal (z-score),[33],0.142
same,glycan array binding signal (z-score),[34],-0.314
same,glycan array binding signal (z-score),[35],4.6
same,glycan array binding signal (z-score),[36],0.13
same,glycan array binding signal (z-score),[37],3.37
same,glycan array binding signal (z-score),[38],0.027
same,glycan array binding signal (z-score),[39],-0.455
same,glycan array binding signal (z-score),Neu5Ac(b2-6)GalNAc,-0.919
same,glycan array binding signal (z-score),[40],2.24
same,glycan array binding signal (z-score),[41],-0.206
